Test results taken from PubChem BioAssay AID1851 (National Center for Advancing Translational Sciences (NCATS), 2009).
Screen size: about 16,000 compounds; about 4,000 (25%) were called active. About 26% were inconclusive and are not listed. Calls come from the whole dose curve; as a rule, active = well fitted curve in the direction sought with a large enough effect; inconclusive = small, poorly fitted or top-dose-only effect, or effect the other way; inactive = no such curve, though single readings can be large or run the other way. Not all results are given here.

These compounds were tested against Cytochrome P450 2C9 (Homo sapiens) (UniProt P11712) (assay: Cytochrome panel assay with activity outcomes). Conditions: recombinant CYP, pro-luciferin dealkylation, luminescence, p450-cyp2c9; series mostly up to 57.1 µM.
% is set by controls: 0 for no effect and ±100 for the full control effect.

Sequence of Cytochrome P450 2C9 (Homo sapiens) (P11712 whole entry, looked up): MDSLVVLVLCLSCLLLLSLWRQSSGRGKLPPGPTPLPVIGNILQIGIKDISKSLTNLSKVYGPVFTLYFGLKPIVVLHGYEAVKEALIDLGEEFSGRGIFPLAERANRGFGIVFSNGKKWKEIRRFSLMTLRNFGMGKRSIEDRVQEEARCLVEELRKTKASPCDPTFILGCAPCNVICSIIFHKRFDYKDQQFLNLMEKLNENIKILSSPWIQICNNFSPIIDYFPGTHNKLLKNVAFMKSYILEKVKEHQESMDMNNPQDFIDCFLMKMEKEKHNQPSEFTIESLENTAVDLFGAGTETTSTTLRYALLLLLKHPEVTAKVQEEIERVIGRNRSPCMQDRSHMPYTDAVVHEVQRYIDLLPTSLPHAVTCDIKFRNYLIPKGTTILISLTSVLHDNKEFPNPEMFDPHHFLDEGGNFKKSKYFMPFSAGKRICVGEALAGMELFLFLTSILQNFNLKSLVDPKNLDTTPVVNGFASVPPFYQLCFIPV

| SMILES | activity, negative = inhibition | AC50 |
| --- | --- | --- |
| CCOc1ccc(N(CC(=O)NCc2ccc(OC)cc2)S(=O)(=O)c2c(C)noc2C)cc1 | – | inactive |
| CC(=O)NCCNc1ncnc2ccc(-c3ccoc3)cc12 | 6.33% [at 2.29 µM] (inactive) | – |
| Oc1ccc(Cl)cc1Cc1cc(Cl)cc(Cc2cc(Cl)ccc2O)c1O | – | 2.51 µM (active) |
| CO[C@@H]1COC(=O)[C@H]2CCCN2C(=O)[C@@H](C)COC(=O)C/C=C\[C@H]1C | 14.2% [at 11.4 µM] (inactive) | – |
| CO[C@@H]1COC(=O)C/C=C\[C@@H](C)[C@H](OC)COC(=O)[C@@H](C)COC(=O)C/C=C\[C@H]1C | 11.9% [at 11.4 µM] (inactive) | – |
| COc1ccc(-c2nc3cnc(N(C)C)nc3n(CCc3ccccc3)c2=O)cc1 | – | inactive |
| O=S(=O)(N/N=C\c1ccc2c(c1)OCO2)c1ccc(Cl)cc1 | – | 1.12 µM (active) |
| Cc1nn(Cc2c(F)c(F)c(F)c(F)c2F)c(C)c1NC(=O)c1cccc(COc2ccc(Cl)cc2)c1 | – | 2.82 µM (active) |
| COc1ccc(/C=N/n2c(-c3cccs3)n[nH]c2=S)cc1 | – | 2.24 µM (active) |
| CCOc1cc(-c2noc(N)c2C#N)cc(OCC)c1OCC | – | 7.94 µM (active) |
| N[C@@H](Cn1cc(F)c(=O)[nH]c1=O)C(=O)O | – | inactive |
| COc1ccc(CNC(=O)C(c2ccc(C)cc2)N(Cc2cccs2)C(=O)c2ccc3c(c2)OCCO3)cc1 (configuration not stated) | – | 7.08 µM (active) |
| COC(=O)[C@H](C)NC(=O)[C@@H](C)CO | 10.7% [at 11.4 µM] (inactive) | – |
| CCNC(=O)c1ccc(-n2nc(C)cc2-c2ccccc2)cc1 | – | 7.94 µM (active) |
| CC(=O)[C@H](C(=N)C#N)C(=O)Nc1ccccc1 | 10.8% [at 11.4 µM] (inactive) | – |
| O=C(CSc1nc2ccccc2c(=O)n1NC(=O)Cc1ccccc1)NCc1ccccc1Cl | – | 0.398 µM (active) |
| O=C(c1ccc([N+](=O)[O-])cc1)[C@@H](Br)[C@@H](Br)c1ccnc2ccccc12 | – | 3.16 µM (active) |
| Cc1nc2nc(SCC(=O)NCc3ccco3)nn2c(C)c1Cc1c(F)cccc1Cl | – | 0.708 µM (active) |
| CCN(CC)CCOC(=O)C1(c2ccc([N+](=O)[O-])cc2)CCCC1 | – | inactive |
| CC(C)(C)CC(C)(C)c1ccc(O)c(C[N+](C)(C)[O-])c1 | 0.733% [at 11.4 µM] (inactive) | – |
| CN(C)Cc1cc(C(C)(C)C)ccc1-c1ccc(C(C)(C)C)cc1CN(C)C | 12.6% [at 11.4 µM] (inactive) | – |

| SMILES | activity, negative = inhibition | AC50 |
| --- | --- | --- |
| Cc1cc(C(=O)CSc2nnc(N)s2)c(C)n1CCc1ccc(F)cc1 | – | 1.12 µM (active) |
| COc1ccc2[nH]cc(CCNc3ccnc(-c4ccc(C(=O)N(C)C)cc4)n3)c2c1 | -14% [at 2.29 µM] (inactive) | – |
| O=C(NCCCn1ccnc1)Nc1ccc(Cl)cc1 | – | 0.316 µM (active) |
| CCOC(=O)Cc1csc(NS(=O)(=O)c2ccccc2)n1 | – | 5.01 µM (active) |
| C/C(CCN1CCCc2nc(C)c(C)cc21)=N\OC[C@@H](C)[C@H](OCc1ccccc1)C(C)C | 24.5% [at 11.4 µM] (inactive) | – |
| CC(C)(C)C(=O)OCOC(=O)[C@@H]1N2C(=O)[C@@H](NC(=O)[C@H](N)c3ccccc3)[C@H]2SC1(C)C | – | inactive |
| CN(C)CCCN=c1c2ccccc2n(C)c2[nH]c(=O)n(C)c(=O)c12 | -3.97% [at 11.4 µM] (inactive) | – |
| COc1ccc(C2CC(=O)c3cnc(Nc4cc(C)cc(C)c4)nc3C2)cc1 (configuration not stated) | – | 10 µM (active) |
| O=C(O)Cc1cccnc1 | 12.8% [at 11.4 µM] (inactive) | – |
| O=C(Cc1cccs1)N1CCC(c2nc3c(nnn3Cc3ccccc3Cl)c(=O)[nH]2)CC1 | – | 0.224 µM (active) |
| CCC(=O)c1ccc2c(c1)N(CCCN(C)C)c1ccccc1S2 | – | inactive |
| CCCNC(=O)OC[C@@H]1O[C@H](CCO/N=C(\C)CCN2CCCc3nc(C)c(C)cc32)C=C[C@@H]1Oc1ccc(OC)cc1 | -26.6% [at 11.4 µM] (inactive) | – |
| Nc1ncncc1-c1ccc([N+](=O)[O-])cc1 | – | inactive |
| N#CC(c1ccc(Cl)cc1)c1nc2ccccc2nc1C(F)(F)F (configuration not stated) | – | 1.41 µM (active) |
| COc1ccccc1N1CCN(CCN2C(=O)c3ccccc3C(C)(C)C2=O)CC1 | – | inactive |
| CN1CCN(c2nc3cc(C(F)(F)F)ccc3n3cccc23)CC1 | – | inactive |
| Cc1c(C(=O)N/N=C/c2ccccc2)sc(=S)n1C | – | inactive |
| OC[C@@H]1O[C@@H](n2cnc3c(NC4CCCC4)ncnc32)[C@H](O)[C@H]1O | – | inactive |
| Cc1cccc(C(=O)NCN2CCN(c3ccccc3C#N)CC2)c1 | – | inactive |
| CNc1cc(-c2ccccc2C)ncn1 | 21.7% [at 2.29 µM] (inactive) | – |
| O=C1O[C@H](CN2CCOCC2)CN1/N=C\c1ccc([N+](=O)[O-])o1 | – | inactive |

| SMILES | activity, negative = inhibition | AC50 |
| --- | --- | --- |
| C[C@@H]1c2cccc(O)c2C(O)=C2C(=O)[C@@]3(O)C(O)=C(C(N)=O)C(=O)[C@@H](N(C)C)[C@@H]3[C@@H](O)[C@@H]21 | – | inactive |
| N#CC(C#N)=C(N)/C(C#N)=C/c1ccc(O)cc1 | – | inactive |
| COc1ccc(-n2c(=O)c(-c3ccc(F)cc3)nc3cnc(OC)nc32)cc1 | – | inactive |
| O=C(c1cc(C(F)(F)F)cc(C(F)(F)F)c1)N1CCC2(CC1)CN(Cc1ccccc1)C2 | – | inactive |
| CC[N+](C)(CC)CCOC(=O)C1c2ccccc2Oc2ccccc21 | – | inactive |
| Cn1cc(-c2nc3cnc(N4CCOCC4)nc3n(C3CC3)c2=O)c2ccccc21 | – | inactive |
| CC(=O)Nc1ccc(NC(=O)C2CCN(S(=O)(=O)c3cccc4nonc34)CC2)cc1 | – | inactive |
| CN=C(NC#N)Nc1ccc(C2=NNC(=O)C[C@@H]2C)cc1 | – | inactive |
| Cc1ccc(N2C(=O)C(Cl)=C(NCc3ccccc3)C2=O)c(C)c1 | – | 5.62 µM (active) |
| NS(=O)(=O)c1ccc(NC(=O)Nc2cccc3ccccc23)cc1 | -9.47% [at 11.4 µM] (inactive) | – |
| O=C(c1cccc(F)c1)N1CCC2(CCCN(c3cccc(-c4ccccc4)c3)C2)CC1 | – | 12.6 µM (active) |
| CC(C)CN1CC[C@@]2(CCCN(C(=O)c3cnccn3)C2)C1 | – | inactive |
| Cl/C(=C\n1cncn1)c1ccc(Cl)cc1Cl | – | inactive |
| O=C(Nc1cccc(F)c1)N1CC[C@@]2(CCCNC2)C1 | – | inactive |
| O=C1NC(=O)C(c2ccccc2[N+](=O)[O-])=C1Nc1ccc(O)c(Cl)c1 | – | inactive |
| O=C(CNC(=O)c1ccco1)OCc1c(F)cccc1Cl | – | inactive |
| COCC(=O)N(C)c1nnc(-c2ccc([N+](=O)[O-])cc2)s1 | – | inactive |
| Cc1cc(C)n(-c2nc3c(c(=O)[nH]c(=O)n3C)n2CC(C)C)n1 | – | inactive |
| CN1CCC2(CC1)CCN(C(=O)c1ccncc1)CC2 | – | inactive |
| CC12c3ccccc3C(c3ccccc31)C1C(=O)N(Cc3cccnc3)C(=O)C12 (configuration not stated) | – | 11.2 µM (active) |
